About 2,000 (36%) of roughly 5,500 compounds were called active. About 18% were inconclusive and are not listed. Cut-off read from the data, not from the text of the source: active = normalized growth mostly below about 0.91 (no sharp cut-off); inconclusive = no clear call, values can overlap the other calls; inactive = mostly above about 0.92. The list shows a part of the results.
Assay: chemical genetic growth profiling, strain panel (AID 1159580);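 note: tested at 20 µM; growth read once vehicle control cultures reached saturation at 30 °C; 1 = growth at the plate median or of vehicle wells; lower values mean less growth of the strain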
Conditions: growth OD

Measured: normalized growth

O=c1cc(-c2ccccc2)oc2c(O)c(O)ccc12
inactive: S. cerevisiae deletion strains, locus YJR066W, strain TOR1, active compounds read low 0.985 | S. cerevisiae deletion strains, locus YJR075W, strain HOC1, active compounds read low 1.01 | S. cerevisiae deletion strains, locus YKL009W, strain mrt4, active compounds read low 0.96 | S. cerevisiae deletion strains, locus YKL068W, active compounds read low 0.976 | S. cerevisiae deletion strains, locus YKL085W, strain MDH1 (second series), active compounds read low 0.986 | S. cerevisiae deletion strains, locus YKL085W, strain MDH1, active compounds read low 0.986 | S. cerevisiae deletion strains, locus YKL160W, strain elf1, active compounds read low 0.986 | S. cerevisiae deletion strains, locus YKR026C, strain gcn3, active compounds read low 0.993 | S. cerevisiae deletion strains, locus YKR091W, strain srl3, active compounds read low 0.995 | S. cerevisiae deletion strains, locus YLL001W, strain dnm1, active compounds read low 0.984 | S. cerevisiae deletion strains, locus YLL026W, active compounds read low 1 | S. cerevisiae deletion strains, locus YLL041C, strain sdh2, active compounds read low 0.987 | S. cerevisiae deletion strains, locus YLR027C, strain aat2, active compounds read low 0.999 | S. cerevisiae deletion strains, locus YLR058C, strain SHM2, active compounds read low 0.938 | S. cerevisiae deletion strains, locus YLR102C, strain apc9, active compounds read low 0.99 | S. cerevisiae deletion strains, locus YLR113W, strain HOG1, active compounds read low 1.01 | S. cerevisiae deletion strains, locus YLR221C, strain rsa3, active compounds read low 0.994 | S. cerevisiae deletion strains, locus YLR258W, strain gsy2, active compounds read low 0.987 | S. cerevisiae deletion strains, locus YLR320W, strain mms22, active compounds read low 1.01 | S. cerevisiae deletion strains, locus YLR330W, strain CHS5, active compounds read low 0.985 | S. cerevisiae deletion strains, locus YLR342W, strain FKS1, active compounds read low 0.987 | S. cerevisiae deletion strains, locus YLR357W, strain rsc2, active compounds read low 0.914 | S. cerevisiae deletion strains, locus YLR370C, strain arc18, active compounds read low 0.99 | S. cerevisiae deletion strains, locus YLR384C, strain iki3, active compounds read low 0.989 | S. cerevisiae deletion strains, locus YML016C, strain PPZ1, active compounds read low 0.952 | S. cerevisiae deletion strains, locus YML032C, strain rad52, active compounds read low 1.01 | S. cerevisiae deletion strains, locus YML120C, strain ndi1, active compounds read low 0.973 | S. cerevisiae deletion strains, locus YML124C, strain tub3, active compounds read low 0.999 | S. cerevisiae deletion strains, locus YMR058W, strain fet3, active compounds read low 0.966 | S. cerevisiae deletion strains, locus YMR078C, strain ctf18, active compounds read low 0.961 | S. cerevisiae deletion strains, locus YMR125W, strain sto1, active compounds read low 0.984 | S. cerevisiae deletion strains, locus YMR129W, active compounds read low 0.989 | S. cerevisiae deletion strains, locus YMR205C, strain PFK2, active compounds read low 1 | S. cerevisiae deletion strains, locus YMR223W, strain ubp8, active compounds read low 0.953 | S. cerevisiae deletion strains, locus YMR231W, strain pep5, active compounds read low 0.968 | S. cerevisiae deletion strains, locus YMR307W, strain GAS1, active compounds read low 0.709 | S. cerevisiae deletion strains, locus YNL067W, strain RPL9B, active compounds read low 0.955 | S. cerevisiae deletion strains, locus YNL071W, strain lat1, active compounds read low 0.985 | S. cerevisiae deletion strains, locus YNL153C, strain GIM3, active compounds read low 0.988 | S. cerevisiae deletion strains, locus YNL183C, strain NPR1, active compounds read low 1.01 | S. cerevisiae deletion strains, locus YNL209W, strain ssb2, active compounds read low 0.979 | S. cerevisiae deletion strains, locus YNL233W, strain BNI4, active compounds read low 0.922 | S. cerevisiae deletion strains, locus YNL248C, strain rpa49, active compounds read low 0.982 | S. cerevisiae deletion strains, locus YNL250W, strain rad50, active compounds read low 0.966 | S. cerevisiae deletion strains, locus YNL271C, strain bni1, active compounds read low 0.972 | S. cerevisiae deletion strains, locus YNL298W, strain CLA4, active compounds read low 0.972 | S. cerevisiae deletion strains, locus YNL307C, strain MCK1, active compounds read low 0.982 | S. cerevisiae deletion strains, locus YNL322C, strain KRE1 (second series), active compounds read low 0.993 | S. cerevisiae deletion strains, locus YNR049C, strain mso1, active compounds read low 0.993 | S. cerevisiae deletion strains, locus YNR052C, strain pop2, active compounds read low 0.916 | S. cerevisiae deletion strains, locus YOL006C, strain TOP1, active compounds read low 0.545 | S. cerevisiae deletion strains, locus YOL012C, strain htz1 0.521 | S. cerevisiae deletion strains, locus YOL147C, strain pex11, active compounds read low 0.977 | S. cerevisiae deletion strains, locus YOR001W, strain rrp6, active compounds read low 0.972 | S. cerevisiae deletion strains, locus YOR061W, strain CKA2, active compounds read low 0.921 | S. cerevisiae deletion strains, locus YOR069W, strain VPS5, active compounds read low 0.971 | S. cerevisiae deletion strains, locus YOR070C, strain gyp1, active compounds read low 0.982 | S. cerevisiae deletion strains, locus YOR080W, strain dia2, active compounds read low 0.996 | S. cerevisiae deletion strains, locus YOR083W, strain WHI5, active compounds read low 0.968 | S. cerevisiae deletion strains, locus YOR136W, strain idh2, active compounds read low 0.962 | S. cerevisiae deletion strains, locus YOR144C, strain elg1, active compounds read low 0.986 | S. cerevisiae deletion strains, locus YOR184W, strain ser1, active compounds read low 0.927 | S. cerevisiae deletion strains, locus YOR231W, strain MKK1, active compounds read low 1.06 | S. cerevisiae deletion strains, locus YOR265W, strain rbl2, active compounds read low 0.983 | S. cerevisiae deletion strains, locus YOR270C, strain vph1, active compounds read low 0.936 | S. cerevisiae deletion strains, locus YOR290C, strain snf2, active compounds read low 0.987 | S. cerevisiae deletion strains, locus YOR316C, strain cot1, active compounds read low 0.987 | S. cerevisiae deletion strains, locus YPL051W, strain arl3, active compounds read low 0.983 | S. cerevisiae deletion strains, locus YPL078C, strain atp4, active compounds read low 0.989 | S. cerevisiae deletion strains, locus YPL106C, strain sse1, active compounds read low 0.88 | S. cerevisiae deletion strains, locus YPL240C, strain hsp82, active compounds read low 0.975 | S. cerevisiae deletion strains, locus YPL241C, strain CIN2, active compounds read low 0.987 | S. cerevisiae deletion strains, locus YPL256C, strain CLN2, active compounds read low 1.06 | S. cerevisiae deletion strains, locus YPR119W, strain clb2, active compounds read low 0.991 | S. cerevisiae deletion strains, locus YPR141C, strain kar3, active compounds read low 0.974 | S. cerevisiae deletion strains, locus YPR163C, strain tif3, active compounds read low 0.987 | S. cerevisiae deletion strains, locus YPR167C, strain met16, active compounds read low 0.993 | S. cerevisiae deletion strains, strain wtn01, active compounds read low 0.903
active: S. cerevisiae deletion strains, locus YKR001C, strain vps1, active compounds read low 0.89 | S. cerevisiae deletion strains, locus YLR039C, strain RIC1, active compounds read low 0.499 | S. cerevisiae deletion strains, locus YLR262C, strain YPT6 (second series), active compounds read low 0.661 | S. cerevisiae deletion strains, locus YLR262C, strain YPT6, active compounds read low 0.593 | S. cerevisiae deletion strains, locus YLR268W, strain sec22, active compounds read low 0.768 | S. cerevisiae deletion strains, locus YLR342W, strain FKS1 (second series), active compounds read low 0.764 | S. cerevisiae deletion strains, locus YLR371W, strain rom2, active compounds read low 0.848 | S. cerevisiae deletion strains, locus YLR418C, strain cdc73, active compounds read low 0.789 | S. cerevisiae deletion strains, locus YOR106W, strain vam3, active compounds read low 0.853 | S. cerevisiae strains, strain wild type, active compounds read low 0.834

Reference: PubChem BioAssay AID1159580 (chemical genetic matrix, 2015)
